From PubChem BioAssay

experiment: binders of probe aFSTL3 on microarray, primary screen, stem cell growth factor project, biochemical, small-molecule microarray, fluorescence 635/667 (AID 1064); conditions: higher = more signal;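 further: measures binding of the biotinylated anti-FSTL3 antibody to printed compounds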

SMILES	composite z-score
CO[C@@H]1COC(=O)CC=C[C@@H](C)[C@H](OC)COC(=O)CC=C[C@H]1C	-0.762
O=C1O[C@H](c2ccccc2)[C@H](c2ccccc2)N2[C@H]1[C@@H](C(=O)Nc1nc3ccccc3s1)[C@]1(C(=O)Nc3ccc(C#CC4(O)CCCCCC4)cc31)[C@H]2c1ccc(O)cc1	-0.299
O=C1O[C@@H](c2ccccc2)[C@@H](c2ccccc2)N2[C@@H](c3ccccc3OCCO)[C@]3(C(=O)Nc4ccc(C#CC5=CCCCC5)cc43)[C@@H](C(=O)O)[C@H]12	0.294
O=C1O[C@@H](c2ccccc2)[C@@H](c2ccccc2)N2[C@@H](c3ccc(O)cc3)[C@]3(C(=O)Nc4ccccc43)[C@@H](C(=O)N3CCN(c4ncccn4)CC3)[C@H]12	0.0022
C[N+](C)(C)CCCCNC(=O)[C@@H]1C[C@@H]2C(=O)N3CCC[C@H]3C(=O)N2[C@@H]1c1cccc(OCCO)c1	-0.215
C=CC[C@@]1(C(=O)N2CCOCC2)N=C(c2ccc(OCCCO)cc2)O[C@@H]1c1ccccc1	-0.487
CCC#CCN(Cc1ccccc1Br)[C@H](/C=C/c1ccccc1)[C@@H](O)Cc1ccccc1	1.78
O=C(NCc1ccccc1)c1ccc(Br)cc1[N+](=O)[O-]	-0.375
CC(C)N1CC=CC23O[C@@H]4/C=C\CCCOC(=O)C4[C@H]2C(=O)N(CCCCCO)[C@@H]3C1=O (stereo partly specified)	0.378
O=C1OCC=C[C@H]2OC34C=CCN(Cc5ccccc5)C(=O)[C@H]3N(CCO)C(=O)[C@@H]4[C@@H]12 (stereo partly specified)	0.322
O=C1O[C@H](c2ccccc2)[C@H](c2ccccc2)N2[C@H]1[C@@H](C(=O)NC[C@H](O)c1ccccc1)[C@]1(C(=O)Nc3ccc(C#CC4=CCCCC4)cc31)[C@H]2c1ccc(OCCO)cc1	0.0854
COc1ccc(-c2ccccc2[C@@H]2N[C@H](C(=O)O)CC[C@H]2C)cc1	-0.285
CCOC(=O)C[C@H]1[C@H](OC(=O)c2cc3ccccc3oc2=O)[C@@H](NC(=O)C2CCCCC2)c2cc(OCCCO)ccc2N1C(=O)c1ccc2ccccc2n1	-0.662
NC(=O)NCC#Cc1ccc2c(c1)[C@]1(C(=O)N2)[C@H](C(=O)N2CCCCCCC2)[C@H]2C(=O)O[C@H](c3ccccc3)[C@H](c3ccccc3)N2[C@@H]1c1ccccc1OCCO	3.86
Cc1ccc(N2C(=O)c3ccccc3[C@@H](C(=O)NCc3ccccc3)[C@@H]2c2ccc(CO)cc2)nc1	0.462
COC(=O)C(CC#Cc1ccc2c(c1)[C@]1(C(=O)N2)[C@H](C(=O)N2CCCCCCC2)[C@H]2C(=O)O[C@H](c3ccccc3)[C@H](c3ccccc3)N2[C@@H]1c1ccc(O)cc1)C(=O)OC	0.565
COc1ccc([Si](C)(C)[C@@H]2[C@@H](CCO)O[C@]3(C(=O)N(Cc4ccc(NC(=O)[C@H](C)O)cc4)c4ccccc43)[C@H]2C)cc1	0.0169
C=CCNC(=O)[C@@H]1[C@H]2C(=O)O[C@H](c3ccccc3)[C@H](c3ccccc3)N2[C@H](c2ccc(OCCO)cc2)[C@@]12C(=O)N(C(=O)OCCOC)c1ccc(C#CC3(O)CCCCCC3)cc12	1.33

SMILES	composite z-score
CC1CC/C=C\[C@H]2OC34C=CCN(Cn5nnc6ccccc65)C(=O)[C@H]3N(C(C)CO)C(=O)[C@@H]4C2C(=O)O1 (stereo partly specified)	-0.0303
COc1ccc([Si](C)(C)[C@H]2[C@H](CC(=O)N(CCO)Cc3ccccc3)O[C@@]3(C(=O)N(C)c4ccccc43)[C@@H]2C)cc1	-0.412
CO[C@H]1COC(=O)[C@H](CCSC)NC(=O)CC=C[C@@H](C)COC(=O)[C@@H](OCc2ccccc2)C=C[C@@H]1C	-0.929
C=CCOC(=O)[C@@H]1[C@H]2C(=O)O[C@H](c3ccccc3)[C@H](c3ccccc3)N2[C@H](c2ccc(OCCOC(=O)[C@H]3C[C@H]4C(=O)N[C@@H](CCCCNC(C)=O)C(=O)N4[C@H]3c3ccc(O)cc3)cc2)[C@@]12C(=O)Nc1ccc(I)cc12	-0.583
O=[N+]([O-])c1ccc(C[n+]2ccc3ccc(O)cc3c2)o1	-0.493
COCCOC(=O)N1C(=O)[C@@]2(c3cc(C#CC4=CCCCC4)ccc31)[C@H](C(=O)NC[C@H](O)c1ccccc1)[C@H]1C(=O)O[C@H](c3ccccc3)[C@H](c3ccccc3)N1[C@@H]2c1ccccc1OCCO	0.462
CCOC(=O)C1=CC[C@@H](c2ccc(-c3ccc(OCc4ccccc4)cc3)c(OC)c2)N(S(=O)(=O)c2ccc(C)cc2)[C@H]1c1ccccc1	-0.216
COC(=O)[C@@]1(Cc2ccc(OC)cc2)[C@H]2c3cc(C(=O)N(C)C)n(Cc4ccc(C)c(F)c4F)c3C[C@H]2CN1C(=O)c1ccccc1	0.372
CCCC=C(CCC)[C@@H](NS(=O)(=O)c1ccc(-c2ccccc2)cc1)c1ccc(C(=O)OC)cc1	0.184
CCOC(=O)[C@H]1C/C=C/C[C@H](C(=O)OCC)C(=O)O[C@H]2[C@@H](OC)O[C@H](CO)[C@@H](OC(=O)Nc3ccc(Br)cc3)[C@@H]2OC1=O	0.762
C=C[C@H](OC)[C@@H](OC(=O)Nc1ccc(SC)cc1)c1ccc(O)c(F)c1	-0.0125
COCCOC(=O)N1C(=O)[C@@]2(c3cc(C#CCNC(N)=O)ccc31)[C@H](c1ccc(OCCO)cc1)N1[C@H](c3ccccc3)[C@H](c3ccccc3)OC(=O)[C@H]1[C@@H]2C(=O)N1CCCCCCC1	2.75
CN(C)c1ccc(C(O)C2C=CC3C(=O)NC(=O)C3N2Nc2ccc(Cl)cc2Cl)cc1 (stereo unspecified)	0.649
COCCOC(=O)N1C(=O)[C@@]2(c3cc(C#CCC(C(=O)OC)C(=O)OC)ccc31)[C@H](C(=O)N1CCN(c3ncccn3)CC1)[C@H]1C(=O)O[C@H](c3ccccc3)[C@H](c3ccccc3)N1[C@@H]2c1ccc(O)cc1	-0.0797
COCCOC(=O)N1C(=O)[C@@]2(c3ccccc31)[C@H](C(=O)N1CCc3cc(OC)c(OC)cc3C1)[C@H]1C(=O)O[C@H](c3ccccc3)[C@H](c3ccccc3)N1[C@@H]2c1ccccc1OCCO	0.221
CC(C)=C1C(=O)C(c2ccccc2)=C2CN3C(=O)N(CCc4ccccc4)C(=O)[C@]3(Cc3ccccc3)[C@H]21	0.5
CO[C@H]1COC(=O)CC=C[C@H](C)COC(=O)[C@@H](OCc2ccccc2)C=C[C@@H]1C	-0.938
[N-]=[N+]=NCc1ccccc1C[C@@]1(C(=O)N2CCOCC2)N=C(c2ccc(OCCCO)cc2)O[C@@H]1c1ccccc1N=[N+]=[N-]	0.308
